Measurements as given in the supplement of paper PMC8728848.
Only a selection was taken, and the strongest signals are over-represented in it overall.

Legend:
Assay in all cases: glycan array binding signal (z-score within array); higher = stronger binding
Conditions in all cases: glycan notation: IUPAC condensed, linker removed; mutation: D224N
[1] = biological target: Fuc(a1-2)Gal(b1-3)GlcNAc(b1-2)Man(a1-3)[Fuc(a1-2)Gal(b1-3)GlcNAc(b1-2)Man(a1-6)]Man(b1-4)GlcNAc(b1-4)GlcNAc
Outline: (§1)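 Arrays were curated from the Consortium for Functional Glycomics database, 3228 in total, and kept only where the protein sequence was available. Binding is expressed as a within-array Z-score. This score was averaged across arrays of the same protein sequence at different concentrations or buffers and across linkers, and negative values can be read as non-binding.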

[2] = biological target: Fuc(a1-2)Gal(b1-3)GlcNAc(b1-3)[Neu5Ac(a2-6)Gal(b1-4)GlcNAc(b1-6)]Gal(b1-4)Glc
Outline: as §1

[3] = biological target: Fuc(a1-2)Gal(b1-3)GlcNAc6S
Outline: as §1

[4] = biological target: Fuc(a1-2)Gal(b1-4)GlcNAc(b1-3)GalNAc
Outline: as §1

[5] = biological target: Fuc(a1-2)Gal(b1-4)GlcNAc(b1-3)[Fuc(a1-2)Gal(b1-4)GlcNAc(b1-6)]GalNAc
Outline: as §1

[6] = biological target: Fuc(a1-2)[Gal(a1-3)]Gal(b1-3)GalNAc
Outline: as §1

[7] = biological target: Fuc(a1-2)[GalNAc(a1-3)]Gal(b1-3)GlcNAc
Outline: as §1

[8] = biological target: Fuc(a1-2)[GalNAc(a1-3)]Gal(b1-4)GlcNAc(b1-3)Gal(b1-4)GlcNAc(b1-3)Gal(b1-4)GlcNAc
Outline: as §1

[9] = biological target: Fuc(a1-3)[Gal(b1-4)]Glc6S
Outline: as §1

[10] = biological target: Fuc(a1-3)[Gal(b1-4)]GlcNAc(b1-2)Man(a1-3)[Fuc(a1-3)[Gal(b1-4)]GlcNAc(b1-2)Man(a1-6)]Man(b1-4)GlcNAc(b1-4)[Fuc(a1-6)]GlcNAc
Outline: as §1

[11] = biological target: Fuc(a1-3)[Gal(b1-4)]GlcNAc(b1-3)Gal(b1-4)[Fuc(a1-3)]GlcNAc(b1-3)Gal(b1-4)[Fuc(a1-3)]GlcNAc
Outline: as §1

[12] = biological target: Fuc(a1-3)[Gal(b1-4)]GlcNAc(b1-6)GalNAc
Outline: as §1

[13] = biological target: Gal(a1-2)Gal
Outline: as §1

[14] = biological target: Gal(a1-3)GalNAc
Outline: as §1

[15] = biological target: Gal(b1-3)GlcNAc(b1-2)Man
Outline: as §1

[16] = biological target: Gal(b1-3)GlcNAc(b1-3)Gal(b1-4)GlcNAc(b1-6)[Gal(b1-3)GlcNAc(b1-3)]Gal(b1-4)Glc
Outline: as §1

[17] = biological target: Gal(b1-4)GlcNAc(b1-3)Gal(b1-4)GlcNAc(b1-2)[Gal(b1-4)GlcNAc(b1-3)Gal(b1-4)GlcNAc(b1-6)]Man(a1-6)[Gal(b1-4)GlcNAc(b1-3)Gal(b1-4)GlcNAc(b1-2)Man(a1-3)]Man(b1-4)GlcNAc(b1-4)GlcNAc
Outline: as §1

[18] = biological target: Gal(b1-4)GlcNAc(b1-3)Gal(b1-4)GlcNAc(b1-3)Gal(b1-4)GlcNAc(b1-3)Gal(b1-4)GlcNAc(b1-2)Man(a1-3)[Gal(b1-4)GlcNAc(b1-3)Gal(b1-4)GlcNAc(b1-3)Gal(b1-4)GlcNAc(b1-3)Gal(b1-4)GlcNAc(b1-2)Man(a1-6)]Man(b1-4)GlcNAc(b1-4)[Fuc(a1-6)]GlcNAc
Outline: as §1

[19] = biological target: Gal(b1-4)GlcNAc(b1-3)Gal(b1-4)GlcNAc(b1-3)Gal(b1-4)GlcNAc(b1-3)Gal(b1-4)GlcNAc(b1-3)Gal(b1-4)GlcNAc(b1-2)Man(a1-3)[Gal(b1-4)GlcNAc(b1-3)Gal(b1-4)GlcNAc(b1-3)Gal(b1-4)GlcNAc(b1-3)Gal(b1-4)GlcNAc(b1-3)Gal(b1-4)GlcNAc(b1-2)Man(a1-6)]Man(b1-4)GlcNAc(b1-4)GlcNAc
Outline: as §1

[20] = biological target: Gal3S(b1-4)[Fuc(a1-3)]Glc6S
Outline: as §1

[21] = biological target: Gal3S6S(b1-4)GlcNAc
Outline: as §1

[22] = biological target: Gal6S(b1-4)Glc6S
Outline: as §1

[23] = biological target: Glc(a1-4)Glc(a1-4)Glc(a1-4)Glc
Outline: as §1

[24] = biological target: GlcNAc(a1-4)Gal(b1-4)GlcNAc
Outline: as §1

[25] = biological target: GlcNAc(a1-4)Gal(b1-4)GlcNAc(b1-3)Gal(b1-4)GlcNAc(b1-3)Gal(b1-4)GlcNAc
Outline: as §1

[26] = biological target: GlcNAc(a1-4)Gal(b1-4)GlcNAc(b1-3)Gal(b1-4)[Fuc(a1-3)]GlcNAc(b1-3)Gal(b1-4)[Fuc(a1-3)]GlcNAc
Outline: as §1

[27] = biological target: GlcNAc(b1-3)Gal(b1-4)GlcNAc(b1-3)Gal(b1-4)GlcNAc(b1-2)Man(a1-3)[GlcNAc(b1-3)Gal(b1-4)GlcNAc(b1-3)Gal(b1-4)GlcNAc(b1-2)Man(a1-6)]Man(b1-4)GlcNAc(b1-4)GlcNAc
Outline: as §1

[28] = biological target: GlcNAc(b1-3)Gal(b1-4)GlcNAc(b1-3)Gal(b1-4)GlcNAc(b1-2)[GlcNAc(b1-3)Gal(b1-4)GlcNAc(b1-3)Gal(b1-4)GlcNAc(b1-6)]Man(a1-6)[GlcNAc(b1-3)Gal(b1-4)GlcNAc(b1-3)Gal(b1-4)GlcNAc(b1-2)Man(a1-3)]Man(b1-4)GlcNAc(b1-4)[Fuc(a1-6)]GlcNAc
Outline: as §1

[29] = biological target: GlcNAc(b1-3)Gal(b1-4)GlcNAc(b1-3)Gal(b1-4)GlcNAc(b1-3)Gal(b1-4)GlcNAc(b1-2)Man(a1-3)[GlcNAc(b1-3)Gal(b1-4)GlcNAc(b1-3)Gal(b1-4)GlcNAc(b1-3)Gal(b1-4)GlcNAc(b1-2)Man(a1-6)]Man(b1-4)GlcNAc(b1-4)[Fuc(a1-6)]GlcNAc
Outline: as §1

[30] = biological target: GlcNAc(b1-3)Gal(b1-4)GlcNAc(b1-3)Gal(b1-4)GlcNAc(b1-3)Gal(b1-4)GlcNAc(b1-3)Gal(b1-4)GlcNAc(b1-2)Man(a1-3)[GlcNAc(b1-3)Gal(b1-4)GlcNAc(b1-3)Gal(b1-4)GlcNAc(b1-3)Gal(b1-4)GlcNAc(b1-3)Gal(b1-4)GlcNAc(b1-2)Man(a1-6)]Man(b1-4)GlcNAc(b1-4)GlcNAc
Outline: as §1

[31] = biological target: GlcNAc(b1-3)Gal(b1-4)GlcNAc(b1-6)[GlcNAc(b1-3)Gal(b1-3)]GalNAc
Outline: as §1

[32] = biological target: GlcNAc(b1-4)[GlcNAc(b1-6)]GalNAc
Outline: as §1

[33] = biological target: Kdn(a2-3)Gal(b1-4)[Fuc(a1-3)]GlcNAc
Outline: as §1

[34] = biological target: Man(a1-2)Man(a1-2)Man(a1-6)[Man(a1-3)]Man
Outline: as §1

[35] = biological target: Man(a1-3)[Man(a1-6)]Man
Outline: as §1

[36] = biological target: Man(a1-3)[Man(a1-6)]Man(a1-6)[Man(a1-3)]Man
Outline: as §1

[37] = biological target: Neu5Ac(a2-3)Gal(b1-4)GlcNAc(b1-3)Gal
Outline: as §1

[38] = biological target: Neu5Ac(a2-3)Gal(b1-4)GlcNAc(b1-3)Gal(b1-4)[Fuc(a1-3)]GlcNAc
Outline: as §1

[39] = biological target: Neu5Ac(a2-3)Gal(b1-4)GlcNAc(b1-3)[Neu5Ac(a2-3)Gal(b1-4)GlcNAc(b1-6)]GalNAc
Outline: as §1

[40] = biological target: Neu5Ac(a2-3)Gal(b1-4)[Fuc(a1-3)]GlcNAc(b1-3)Gal(b1-4)GlcNAc
Outline: as §1

[41] = biological target: Neu5Ac(a2-3)Gal(b1-4)[Fuc(a1-3)]GlcNAc(b1-6)[Neu5Ac(a2-3)Gal(b1-3)]GalNAc
Outline: as §1

[42] = biological target: Neu5Ac(a2-3)Gal6S(b1-4)[Fuc(a1-3)]GlcNAc
Outline: as §1

[43] = biological target: Neu5Ac(a2-6)Gal(b1-4)GlcNAc(b1-2)Man(a1-3)Man(b1-4)GlcNAc(b1-4)GlcNAc
Outline: as §1

[44] = biological target: Neu5Ac(a2-6)Gal(b1-4)GlcNAc(b1-2)Man(a1-6)[Man(a1-3)]Man(b1-4)GlcNAc(b1-4)GlcNAc
Outline: as §1

[45] = biological target: Neu5Ac(a2-6)Gal(b1-4)GlcNAc(b1-3)Gal(b1-4)GlcNAc(b1-2)Man(a1-3)[Neu5Ac(a2-6)Gal(b1-4)GlcNAc(b1-3)Gal(b1-4)GlcNAc(b1-2)Man(a1-6)]GalNAc
Outline: as §1

[46] = biological target: Neu5Ac(a2-6)Gal(b1-4)GlcNAc(b1-3)Gal(b1-4)GlcNAc(b1-3)Gal(b1-4)GlcNAc(b1-2)Man(a1-3)[Neu5Ac(a2-6)Gal(b1-4)GlcNAc(b1-3)Gal(b1-4)GlcNAc(b1-3)Gal(b1-4)GlcNAc(b1-2)Man(a1-6)]GalNAc
Outline: as §1

[47] = biological target: Neu5Ac(a2-6)Gal(b1-4)GlcNAc(b1-3)GalNAc
Outline: as §1

[48] = biological target: Neu5Ac(a2-8)Neu5Ac(a2-3)Gal(b1-4)Glc
Outline: as §1

[49] = biological target: Neu5Ac(a2-8)Neu5Ac(a2-8)Neu5Ac(a2-3)Gal(b1-4)Glc
Outline: as §1

[50] = biological target: Neu5Ac(a2-8)Neu5Ac(a2-8)Neu5Ac(a2-3)[GalNAc(b1-4)]Gal(b1-4)Glc
Outline: as §1

B1: a L Fucosidase (Thermotoga maritima) (protein)
chain: MASMKPRYKPDWESLREHTVPKWFDKAKFGIFIHWGIYSVPGWATPTGELGKVPMDAWFFQNPYAEWYENSLRIKESPTWEYHVKTYGENFEYEKFADLFTAEKWDPQEWADLFKKAGAKYVIPTTKHHDGFCLWGTKYTDFNSVKRGPKRDLVGDLAKAVREAGLRFGVYYSGGLDWRFTTEPIRYPEDLSYIRPNTYEYADYAYKQVMELVDLYLPDVLWNNMGWPEKGKEDLKYLFAYYYNKHPEGSVNDRWGVPHWDFKTAEYHVNYPGDLPGYKWEFTRGIGLSFGYNRNEGPEHMLSVEQLVYTLVDVVSKGGNLLLNVGPKGDGTIPDLQKERLLGLGEWLRKYGDAIYGTSVWERCCAKTEDGTEIRFTRKCNRIFVIFLGIPTGEKIVIEDLNLSAGTVRHFLTGERLSFKNVGKNLEITVPKKLLETDSITLVLEAVEE
B1 was tested, and the “glycan array binding signal (z-score)” value [1] was 0.227, the “glycan array binding signal (z-score)” value [2] was -0.742 and the “glycan array binding signal (z-score)” value [3] was -0.396. The “glycan array binding signal (z-score)” value [4] was 0.144, the “glycan array binding signal (z-score)” value [5] was 0.657 and the “glycan array binding signal (z-score)” value [6] was -0.35. The “glycan array binding signal (z-score)” value [7] was 2.8, the “glycan array binding signal (z-score)” value [8] was 0.201 and the “glycan array binding signal (z-score)” value [9] was 2.33. For the same binder, the “glycan array binding signal (z-score)” value [10] was 1.05, the “glycan array binding signal (z-score)” value [11] was 0.062 and the “glycan array binding signal (z-score)” value [12] was -0.2. For the same binder, the “glycan array binding signal (z-score)” value [13] was -0.446, the “glycan array binding signal (z-score)” value [14] was -0.41 and the “glycan array binding signal (z-score)” value [15] was 0.366. For the same binder, the “glycan array binding signal (z-score)” value [16] was -0.509, the “glycan array binding signal (z-score)” value [17] was 1.93 and the “glycan array binding signal (z-score)” value [18] was 0.731. The “glycan array binding signal (z-score)” value [19] was 0.594, the “glycan array binding signal (z-score)” value [20] was 0.443 and the “glycan array binding signal (z-score)” value [21] was 1.33. For the same binder, the “glycan array binding signal (z-score)” value [22] was -0.426, the “glycan array binding signal (z-score)” value [23] was 2.84 and the “glycan array binding signal (z-score)” value [24] was -0.293. For the same binder, the “glycan array binding signal (z-score)” value [25] was 0.079, the “glycan array binding signal (z-score)” value [26] was 0.08 and the “glycan array binding signal (z-score)” value [27] was 0.079. For the same binder, the “glycan array binding signal (z-score)” value [28] was 0.296, the “glycan array binding signal (z-score)” value [29] was 3.94 and the “glycan array binding signal (z-score)” value [30] was -0.204. The “glycan array binding signal (z-score)” value [31] was 1.65, the “glycan array binding signal (z-score)” value [32] was -0.289 and the “glycan array binding signal (z-score)” value [33] was 0.051. The “glycan array binding signal (z-score)” value [34] was -0.125, the “glycan array binding signal (z-score)” value [35] was 0.332 and the “glycan array binding signal (z-score)” value [36] was 0.223. The “glycan array binding signal (z-score)” value [37] was -0.187, the “glycan array binding signal (z-score)” value [38] was 1.75 and the “glycan array binding signal (z-score)” value [39] was 0.483. For the same binder, the “glycan array binding signal (z-score)” value [40] was 1.9, the “glycan array binding signal (z-score)” value [41] was 2.83 and the “glycan array binding signal (z-score)” value [42] was -0.732. The “glycan array binding signal (z-score)” value [43] was 1.99, the “glycan array binding signal (z-score)” value [44] was 0.081 and the “glycan array binding signal (z-score)” value [45] was 2.02. For the same binder, the “glycan array binding signal (z-score)” value [46] was 10.5, the “glycan array binding signal (z-score)” value [47] was 1.83 and the “glycan array binding signal (z-score)” value [48] was -0.893. The “glycan array binding signal (z-score)” value [49] was 0.654 and the “glycan array binding signal (z-score)” value [50] was 0.362.
